Reference: ChEMBL document CHEMBL3988442, “University of Dundee, Small-Polar-MMV Screening Library” (2021)
For some of these results: Measured potencies and affinities stand elsewhere.

Assays:
Parameters in all cases: scale not given: direction of the effect not stated beside the values
[1] = molecular target: Protein translocase subunit SecA (Escherichia coli (strain K12)) (UniProt P10408); experiment: Assay to Identify E. coli SecA ATPase Inhibitors; format: functional; details: 30 µM
[2] = molecular target: T1, Ubiquitin-activating enzyme e1, putative (Leishmania donovani (strain BPK282A1)) (UniProt E9BSI1); experiment: Leishmania donovani Ubiquitin Activating Enzyme (LdE1); format: functional; details: 30 µM
T1 sequence (whole entry): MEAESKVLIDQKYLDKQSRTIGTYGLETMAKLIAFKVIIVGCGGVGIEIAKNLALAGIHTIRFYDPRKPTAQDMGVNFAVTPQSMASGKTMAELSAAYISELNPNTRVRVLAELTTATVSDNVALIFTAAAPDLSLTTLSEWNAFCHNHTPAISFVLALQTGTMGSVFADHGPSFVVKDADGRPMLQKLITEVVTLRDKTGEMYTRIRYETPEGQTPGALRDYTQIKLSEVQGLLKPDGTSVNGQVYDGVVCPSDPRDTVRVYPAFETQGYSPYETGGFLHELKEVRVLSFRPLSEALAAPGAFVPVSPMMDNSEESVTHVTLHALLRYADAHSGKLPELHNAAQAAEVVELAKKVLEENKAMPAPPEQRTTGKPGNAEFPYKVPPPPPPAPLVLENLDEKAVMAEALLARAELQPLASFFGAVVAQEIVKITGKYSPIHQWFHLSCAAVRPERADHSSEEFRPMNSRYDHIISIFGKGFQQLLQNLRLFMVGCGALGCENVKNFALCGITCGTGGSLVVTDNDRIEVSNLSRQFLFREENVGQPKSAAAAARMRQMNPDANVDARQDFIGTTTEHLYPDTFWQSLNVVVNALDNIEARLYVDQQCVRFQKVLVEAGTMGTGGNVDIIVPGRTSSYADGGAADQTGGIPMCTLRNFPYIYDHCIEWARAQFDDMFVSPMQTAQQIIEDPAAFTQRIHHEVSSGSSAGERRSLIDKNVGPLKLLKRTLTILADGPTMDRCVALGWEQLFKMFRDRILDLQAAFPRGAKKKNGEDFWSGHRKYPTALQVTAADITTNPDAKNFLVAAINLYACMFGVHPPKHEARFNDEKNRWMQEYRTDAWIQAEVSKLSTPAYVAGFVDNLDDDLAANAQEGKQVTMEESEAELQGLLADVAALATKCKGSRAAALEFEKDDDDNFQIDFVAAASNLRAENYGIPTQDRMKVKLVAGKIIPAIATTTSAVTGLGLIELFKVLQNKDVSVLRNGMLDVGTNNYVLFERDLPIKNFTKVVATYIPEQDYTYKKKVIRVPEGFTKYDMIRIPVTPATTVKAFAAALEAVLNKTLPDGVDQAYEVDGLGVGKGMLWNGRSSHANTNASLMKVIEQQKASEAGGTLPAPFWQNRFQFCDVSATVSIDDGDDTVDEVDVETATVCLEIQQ

[3] = molecular target: AMP-activated protein kinase, AMPK (Homo sapiens) (UniProt P54646+O43741+P54619+Q9UGJ0+Q9Y478+Q13131+Q9UGI9); experiment: AMP-dependent Kinase enzyme assay. An in vitro enzyme assay that detects ADP turnover that is directly proportional to AMPK activity. This uses naive AMPK that is activated during the assay with MK-8722; format: functional; details: 30 µM
[4] = molecular target: Sialic acid-binding Ig-like lectin 9 (Homo sapiens) (UniProt Q9Y336); experiment: Hs-Siglec9 ALPHAscreen SOP 20170721; details: 10 µM
Sequence of Sialic acid-binding Ig-like lectin 9 (Homo sapiens) (Q9Y336 whole entry): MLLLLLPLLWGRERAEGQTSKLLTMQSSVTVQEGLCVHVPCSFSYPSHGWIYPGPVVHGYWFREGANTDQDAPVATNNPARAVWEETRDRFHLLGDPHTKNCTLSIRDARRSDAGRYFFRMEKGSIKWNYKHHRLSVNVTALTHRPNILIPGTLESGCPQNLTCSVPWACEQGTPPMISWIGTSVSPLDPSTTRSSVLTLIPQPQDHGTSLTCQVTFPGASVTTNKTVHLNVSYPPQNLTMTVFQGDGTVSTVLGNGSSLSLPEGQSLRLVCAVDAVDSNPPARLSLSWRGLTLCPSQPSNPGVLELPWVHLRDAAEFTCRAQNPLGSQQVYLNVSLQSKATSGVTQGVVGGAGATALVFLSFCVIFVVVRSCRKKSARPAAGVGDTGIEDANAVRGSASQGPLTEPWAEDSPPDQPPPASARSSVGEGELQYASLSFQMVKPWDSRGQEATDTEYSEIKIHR

[5] = system: Trypanosoma cruzi; experiment: Trypanosoma cruzi phosphomannomutase and mannose-1-phosphate guanylyltransferase assay; format: functional; details: 10 µM
[6] = molecular target: T2, Arginase-2, mitochondrial (Homo sapiens) (UniProt P78540); experiment: in vitro enzyme assay to detect the production of urea directly proportional to the activity of Arginase II; format: functional; details: 33.3 µM; further: in the data most compounds retested in dose-response had high values
T2 sequence (whole entry): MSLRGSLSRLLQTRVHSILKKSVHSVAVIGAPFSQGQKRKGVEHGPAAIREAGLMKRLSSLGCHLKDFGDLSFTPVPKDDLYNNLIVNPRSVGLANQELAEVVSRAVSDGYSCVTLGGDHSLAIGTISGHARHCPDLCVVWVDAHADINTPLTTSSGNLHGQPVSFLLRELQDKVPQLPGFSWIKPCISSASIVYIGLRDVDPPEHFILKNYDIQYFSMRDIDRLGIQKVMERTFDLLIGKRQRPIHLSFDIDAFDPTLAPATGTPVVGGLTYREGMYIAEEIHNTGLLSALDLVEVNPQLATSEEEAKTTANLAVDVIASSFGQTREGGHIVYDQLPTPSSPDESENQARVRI

[7] = molecular target: T3, Proteasome subunit beta (Trypanosoma cruzi) (UniProt O96673); experiment: Trypanosoma cruzi proteasome chymotrypsin-like activity (TcProtChymo) assay.; further: in the data most compounds retested in dose-response had high values; format: functional; details: 9.37 µM
T3 sequence (whole entry): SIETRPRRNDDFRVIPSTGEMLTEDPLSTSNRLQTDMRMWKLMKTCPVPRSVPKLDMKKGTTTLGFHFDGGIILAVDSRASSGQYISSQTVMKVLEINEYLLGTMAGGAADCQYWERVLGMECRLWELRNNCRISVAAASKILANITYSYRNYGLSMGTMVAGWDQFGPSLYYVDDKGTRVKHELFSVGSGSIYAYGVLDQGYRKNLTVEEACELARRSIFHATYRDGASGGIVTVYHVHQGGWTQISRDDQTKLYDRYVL

[8] = organism: Homo sapiens; experiment: To identify inhibition of the IFN signalling (Jak-Stat) pathway via expression of an eGFP reporter gene under the control of an IFN-stimulated response element (ISRE) containing MxA promoter.; format: functional; details: 30 µM
[9] = molecular target: T4, Tyrosyl-tRNA synthetase, putative (Trypanosoma cruzi (strain CL Brener)) (UniProt Q4DSP6); experiment: Trypanosoma cruzi tyrosyl tRNA synthetase (TcYRS) _High Tyrosine SOP; format: functional; details: 30 µM; further: in the data most compounds retested in dose-response had high values
T4 sequence (whole entry): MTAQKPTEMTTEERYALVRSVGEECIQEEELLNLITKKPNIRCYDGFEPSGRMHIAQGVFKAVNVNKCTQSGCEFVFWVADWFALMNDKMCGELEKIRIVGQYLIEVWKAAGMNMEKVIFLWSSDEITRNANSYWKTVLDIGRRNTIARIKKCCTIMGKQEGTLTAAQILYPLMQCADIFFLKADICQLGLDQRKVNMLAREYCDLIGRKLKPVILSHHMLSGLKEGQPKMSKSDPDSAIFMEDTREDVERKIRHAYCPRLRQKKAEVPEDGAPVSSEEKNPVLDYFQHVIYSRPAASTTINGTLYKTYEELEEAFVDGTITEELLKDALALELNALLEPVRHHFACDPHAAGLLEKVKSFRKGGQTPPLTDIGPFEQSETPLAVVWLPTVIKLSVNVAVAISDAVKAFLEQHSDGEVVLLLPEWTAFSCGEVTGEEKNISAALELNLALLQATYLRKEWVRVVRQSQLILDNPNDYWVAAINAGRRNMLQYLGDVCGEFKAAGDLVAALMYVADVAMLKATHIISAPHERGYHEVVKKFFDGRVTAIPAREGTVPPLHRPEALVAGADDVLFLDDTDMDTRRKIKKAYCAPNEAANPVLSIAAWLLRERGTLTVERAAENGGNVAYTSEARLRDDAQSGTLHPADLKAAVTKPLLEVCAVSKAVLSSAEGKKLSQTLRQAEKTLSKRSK

[10] = molecular target: T4, Tyrosyl-tRNA synthetase, putative (Trypanosoma cruzi (strain CL Brener)); experiment: Trypanosoma cruzi tyrosyl tRNA synthetase (TcYRS) SOP; format: functional; details: 30 µM
[11] = molecular target: Chromo domain-containing protein 1 (Saccharomyces cerevisiae (strain ATCC 204508 / S288c) (Baker's yeast)) (UniProt P32657); experiment: ScCHD-1 Enzyme Inhibition Assay; format: functional; details: 30 µM; further: in the data most compounds retested in dose-response had high values
Sequence of Chromo domain-containing protein 1 (Saccharomyces cerevisiae (strain ATCC 204508 / S288c) (Baker's yeast)) (P32657 whole entry, the tested form may be a part): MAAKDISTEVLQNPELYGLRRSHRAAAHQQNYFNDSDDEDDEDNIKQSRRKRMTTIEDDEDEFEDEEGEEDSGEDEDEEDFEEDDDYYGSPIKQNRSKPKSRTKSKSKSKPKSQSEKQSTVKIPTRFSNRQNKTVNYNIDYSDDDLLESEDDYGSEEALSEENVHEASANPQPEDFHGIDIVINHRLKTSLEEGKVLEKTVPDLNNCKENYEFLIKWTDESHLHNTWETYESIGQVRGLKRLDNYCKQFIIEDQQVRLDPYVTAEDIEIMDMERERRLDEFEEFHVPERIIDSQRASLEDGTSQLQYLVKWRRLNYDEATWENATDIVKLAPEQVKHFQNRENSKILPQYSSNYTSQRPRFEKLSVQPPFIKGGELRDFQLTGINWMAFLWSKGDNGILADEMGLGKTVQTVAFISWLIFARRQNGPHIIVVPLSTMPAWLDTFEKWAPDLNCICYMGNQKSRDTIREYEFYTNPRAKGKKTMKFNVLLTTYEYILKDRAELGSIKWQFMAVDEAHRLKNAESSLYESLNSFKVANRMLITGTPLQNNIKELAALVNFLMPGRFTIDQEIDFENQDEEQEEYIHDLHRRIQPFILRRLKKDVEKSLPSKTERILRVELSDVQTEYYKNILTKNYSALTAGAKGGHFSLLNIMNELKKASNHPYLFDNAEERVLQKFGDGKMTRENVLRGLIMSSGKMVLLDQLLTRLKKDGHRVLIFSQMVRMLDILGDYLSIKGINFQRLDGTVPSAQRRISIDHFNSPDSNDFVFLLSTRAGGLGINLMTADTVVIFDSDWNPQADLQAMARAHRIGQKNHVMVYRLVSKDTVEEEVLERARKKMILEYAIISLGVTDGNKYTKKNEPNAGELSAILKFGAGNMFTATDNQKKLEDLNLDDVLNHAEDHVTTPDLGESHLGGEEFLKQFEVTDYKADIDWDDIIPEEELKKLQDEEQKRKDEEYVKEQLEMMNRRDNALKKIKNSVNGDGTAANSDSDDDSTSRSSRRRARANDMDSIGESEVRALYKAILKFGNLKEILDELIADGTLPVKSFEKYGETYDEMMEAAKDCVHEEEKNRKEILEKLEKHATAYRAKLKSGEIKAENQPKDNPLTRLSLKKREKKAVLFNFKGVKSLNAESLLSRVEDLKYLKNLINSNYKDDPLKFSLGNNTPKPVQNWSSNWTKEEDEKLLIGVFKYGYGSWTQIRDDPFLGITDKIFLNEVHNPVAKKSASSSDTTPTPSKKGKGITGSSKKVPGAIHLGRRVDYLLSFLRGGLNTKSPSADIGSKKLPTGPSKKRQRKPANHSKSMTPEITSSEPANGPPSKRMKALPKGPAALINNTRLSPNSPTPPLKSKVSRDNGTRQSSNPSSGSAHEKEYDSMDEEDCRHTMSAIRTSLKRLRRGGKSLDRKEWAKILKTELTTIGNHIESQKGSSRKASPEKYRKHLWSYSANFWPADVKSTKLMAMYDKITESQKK

Sequence of Protein translocase subunit SecA (Escherichia coli (strain K12)) (P10408 whole entry): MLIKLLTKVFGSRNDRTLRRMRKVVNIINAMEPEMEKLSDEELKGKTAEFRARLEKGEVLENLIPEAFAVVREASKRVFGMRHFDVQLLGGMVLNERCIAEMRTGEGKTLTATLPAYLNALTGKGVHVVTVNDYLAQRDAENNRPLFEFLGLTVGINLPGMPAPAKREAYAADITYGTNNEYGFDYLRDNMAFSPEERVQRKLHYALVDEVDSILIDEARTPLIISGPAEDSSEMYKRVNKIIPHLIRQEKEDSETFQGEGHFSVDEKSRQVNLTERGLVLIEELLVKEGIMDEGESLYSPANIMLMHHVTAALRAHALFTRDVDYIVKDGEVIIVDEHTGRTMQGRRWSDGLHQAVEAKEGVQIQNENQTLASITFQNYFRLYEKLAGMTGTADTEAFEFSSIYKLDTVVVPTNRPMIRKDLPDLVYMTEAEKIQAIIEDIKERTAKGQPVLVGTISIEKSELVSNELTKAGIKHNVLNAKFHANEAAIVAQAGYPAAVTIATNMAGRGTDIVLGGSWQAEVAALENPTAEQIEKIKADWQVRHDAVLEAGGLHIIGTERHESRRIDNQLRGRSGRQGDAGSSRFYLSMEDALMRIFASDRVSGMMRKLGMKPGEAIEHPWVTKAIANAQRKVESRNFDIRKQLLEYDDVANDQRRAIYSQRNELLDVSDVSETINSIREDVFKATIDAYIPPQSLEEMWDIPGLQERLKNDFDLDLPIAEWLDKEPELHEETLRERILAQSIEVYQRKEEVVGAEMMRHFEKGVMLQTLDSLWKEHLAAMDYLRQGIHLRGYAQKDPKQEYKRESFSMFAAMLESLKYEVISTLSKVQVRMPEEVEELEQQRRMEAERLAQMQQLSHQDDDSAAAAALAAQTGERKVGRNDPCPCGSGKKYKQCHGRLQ

| SMILES | Percent Effect [1] [%] | Percent Effect [2] [%] | Percent Effect [3] [%] | Percent Effect [4] [%] | Percent Effect [5] [%] | Percent Effect [6] [%] | Percent Effect [7] [%] | Percent Effect [8] [%] | Percent Effect [9] [%] | Percent Effect [10] [%] | Percent Effect [11] [%] |
| --- | --- | --- | --- | --- | --- | --- | --- | --- | --- | --- | --- |
| O=C(Nc1cccnc1)[C@H]1CO[C@H]2CCN(c3ncc(F)cn3)C[C@H]2C1 | -3.71 | 5.33 | 2.01 | 4.5 | 0 | -55 | 11.6 | -7 | 8.33 | 5 | -9.48 |
| Cc1nc(CN(Cc2cccs2)C2CCS(=O)(=O)C2)oc1C (configuration not stated) | -3.68 | 15.8 | -1.59 | 1.17 | -3.27 | 2.16 | 6.85 | -8.22 | 5.42 | 23.5 | 1.43 |
| O[C@]1(c2ccccn2)CC[C@@H]2CN(Cc3cccc4ncccc34)C[C@@H]21 | -4.41 | 9.46 | 11.8 | -7.79 | -1.38 | 0.696 | 21.4 | 21.9 | 9.68 | 9.09 | -13.1 |
| Cc1nnc(NC(=O)NC2CCOc3ccccc32)s1 (configuration not stated) | -3.11 | 5.48 | -3.94 | 7.64 | 1.59 | -4.39 | 12.8 | -9.09 | 12.5 | 23.5 | 1.07 |
| COc1ccccc1CC(=O)N1CCC(NCc2cccnc2)CC1 | -3.89 | 16.2 | -2.91 | -2.63 | -9.01 | -0.924 | 7.18 | 3.6 | 3.96 | 3.66 | -3.87 |
| CC(C)c1nc(C2CCCN(C(=O)c3ccc4[nH]cnc4c3)C2)no1 (configuration not stated) | -9.93 | 18.2 | -3.37 | 3.45 | 5.97 | -5.26 | 12.5 | 10.7 | 5.71 | 2.35 | -15.3 |
| Cc1cc(C)n(Cc2cccc(C(=O)NCCN3CCOCC3)c2)n1 | 6.23 | 5.2 | -1.94 | 1.34 | -6.59 | -6.9 | 24.3 | 9.8 | 5.38 | 16.1 | -2.63 |
| O=C(CN1CCC(c2ccnn2CCO)CC1)NCC1CC1 | -2.3 | 17.7 | -5.47 | 0.194 | 2.36 | 0.76 | 6.96 | -2.19 | 8.37 | 29.1 | -5.59 |
| CCc1nc(CC(=O)N2CCN(c3cnccn3)CC2)cs1 | -4.23 | 16.5 | 1.43 | 5.88 | 1.95 | 1.94 | 0.343 | 11.8 | 1.04 | 17.7 | -26.3 |
| Cc1cnccc1N1CCCN(C(=O)CCCS(N)(=O)=O)CC1 | -2.12 | 5.48 | 6.21 | 1.68 | 1.37 | 15.4 | 8.87 | -6.07 | 2.15 | 12.5 | 0.551 |
| N#Cc1cc(NC(=O)c2ccsc2)ccc1N1CCC(O)CC1 | -2.1 | 13.5 | -3.83 | 18.9 | 5.99 | 12.9 | 19.3 | 27.8 | 4.76 | 14.6 | -1.54 |
| Cc1cccc(OCCC(=O)N2CCCN(C(N)=O)CC2)c1C | -5.63 | -63.3 | -5.53 | -0.36 | -9.54 | 3.8 | 3.85 | 27.5 | -3.45 | -8.86 | -6.9 |
| CNS(=O)(=O)CCCN1CCCC1c1noc(C2CC2)n1 (configuration not stated) | 0.851 | -2.53 | 9.34 | -2.31 | -2.74 | 4.56 | 9.91 | 10.4 | 0.493 | 1.27 | -7.17 |
| COc1cccc(N2CCN(C(=O)[C@H](O)C3CCCCC3)CC2=O)c1 | -1.35 | 5.41 | 2.95 | 1.44 | 2.32 | 2.38 | 21 | 3.62 | 8.99 | 17.1 | -2.64 |
| Cn1cc(CN2CC[C@@H]3[C@@H](CCC(=O)N3CCC3=CCCCC3)C2)cn1 | -5.13 | 8.22 | 4.85 | 0.26 | 0.992 | -2.79 | 10.7 | -22.4 | 0 | 1.24 | 1.06 |
| CCOC1CCCN(C(=O)NCCc2ccn(-c3ccccc3)n2)C1 (configuration not stated) | -2.03 | 20.8 | -1.06 | -7.16 | -0.49 | -2.74 | 12.1 | 0.938 | 5.71 | 18.8 | -17.1 |
| Cc1cc(CN2CCN(CCOc3cccc(C#N)c3)CC2)no1 | -2.32 | 15.8 | -0.384 | -11.5 | -1.4 | 1.44 | 10.6 | 3.18 | 5.42 | 23.5 | -5.93 |
